# PMC4336329 (PLoS ONE, 2015)
# Hit rate of the full screen: of about 310,000 compounds, about 14,000 (4.5%) showed an effect of 50% or more. The effect is printed as a negative number. The full list was thinned out, with strong results kept by preference.
# Biological target: human ether-à-go-go-related gene (hERG) potassium channel (human, UniProt Q12809)
# Assay: primary screen, population patch clamp on CHO cells stably expressing hERG; higher = less effect of the substance
# 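Further: peak tail current of the secondary pulse compared with the same well before compound.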
# Sequence of human ether-à-go-go-related gene (hERG) potassium channel (Q12809 whole entry, looked up): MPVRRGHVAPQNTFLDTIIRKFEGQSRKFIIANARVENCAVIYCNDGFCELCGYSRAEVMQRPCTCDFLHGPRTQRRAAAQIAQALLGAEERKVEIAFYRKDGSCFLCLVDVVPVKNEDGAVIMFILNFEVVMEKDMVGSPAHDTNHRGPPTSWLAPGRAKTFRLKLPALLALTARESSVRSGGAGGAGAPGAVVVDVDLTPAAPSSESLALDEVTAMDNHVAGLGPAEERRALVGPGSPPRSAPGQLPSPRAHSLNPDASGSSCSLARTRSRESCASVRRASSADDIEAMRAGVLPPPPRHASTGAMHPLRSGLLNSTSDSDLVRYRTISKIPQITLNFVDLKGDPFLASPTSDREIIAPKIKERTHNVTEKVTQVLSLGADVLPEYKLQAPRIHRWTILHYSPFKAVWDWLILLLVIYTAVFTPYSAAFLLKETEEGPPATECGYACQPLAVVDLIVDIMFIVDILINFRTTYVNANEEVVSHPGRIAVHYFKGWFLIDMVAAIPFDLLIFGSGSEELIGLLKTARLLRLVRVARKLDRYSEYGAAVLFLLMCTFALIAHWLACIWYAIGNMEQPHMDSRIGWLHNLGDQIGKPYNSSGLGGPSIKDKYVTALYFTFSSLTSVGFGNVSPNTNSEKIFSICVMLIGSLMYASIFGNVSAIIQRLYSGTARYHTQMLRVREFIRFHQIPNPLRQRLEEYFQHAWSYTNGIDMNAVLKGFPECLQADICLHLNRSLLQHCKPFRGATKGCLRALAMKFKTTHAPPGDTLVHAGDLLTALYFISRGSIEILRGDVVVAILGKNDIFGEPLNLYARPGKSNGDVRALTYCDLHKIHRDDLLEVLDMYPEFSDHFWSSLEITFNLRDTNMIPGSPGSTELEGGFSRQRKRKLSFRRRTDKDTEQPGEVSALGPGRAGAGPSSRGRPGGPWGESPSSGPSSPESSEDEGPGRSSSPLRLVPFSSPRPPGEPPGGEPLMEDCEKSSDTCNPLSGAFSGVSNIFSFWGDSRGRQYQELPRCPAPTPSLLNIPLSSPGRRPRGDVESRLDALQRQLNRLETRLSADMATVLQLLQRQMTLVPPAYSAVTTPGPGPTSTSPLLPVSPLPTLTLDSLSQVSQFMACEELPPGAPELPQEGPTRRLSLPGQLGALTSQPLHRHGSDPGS
row,SMILES,"hERG current change (%, negative = inhibition) at 10uM"
1,CCc1nnc(SCc2cn3c(C)cc(C)nc3n2)n1N,13.5%
2,CCN(CC(=O)Nc1c(F)cccc1F)C(=O)CSc1ccc(F)cc1,-14.3%
3,Cc1csc(NC(=O)c2sc3nc(-c4cccs4)ccc3c2N)n1,5.65%
4,CCc1cccc(NC(=O)C2CCCN2S(=O)(=O)c2cccc3cccnc23)c1 (centres unmarked),-10.4%
5,C[NH+](C)CCCN1c2ccccc2Sc2ccc(Cl)cc21.[Cl-],-65.3%
6,COc1ccc(/C=C(/NC(=O)c2ccccc2)c2nc3ccccc3[nH]2)cc1OC,-12.5%
7,Cc1ccc(NC(=O)c2nc(S(=O)(=O)Cc3ccccc3C)ncc2Cl)cc1C,2.81%
8,COCCN(Cc1ccccc1)C(=O)c1cccc(S(=O)(=O)N2CCN(c3ccccc3)CC2)c1,-52.8%
9,COc1cc(/C=C2\SC(N3CCC(C)CC3)=NC2=O)ccc1O,-5.99%
10,COc1ccc(NC(=S)N(CCCN2CCOCC2)Cc2ccccn2)cc1,-14.4%
11,CCn1cc(C(=O)NCC(OC)OC)c(=O)c2cc(S(=O)(=O)N3CCCC3)ccc21,10.3%
12,COc1ccc(C)cc1NC(=O)C(Sc1nnc(Nc2cc(C)ccc2OC)s1)c1ccccc1 (centres unmarked),0.631%
13,CCC(=O)OC1(C)C(=O)C=C2C=C(CCCCNC(=O)OC(C)(C)C)OC=C2C1=O (centres unmarked),6.58%
14,OCCC1CN(Cc2cccn2-c2cccnc2)CCN1CCc1ccccc1 (centres unmarked),-65.2%
15,Cc1ccc([N+](=O)[O-])cc1Nc1nc(N2CCOCC2)nc(N2CCOCC2)n1,-13.5%
16,O=C(Nc1c(C(=O)N2CCOCC2)oc2ccccc12)c1ccccc1Cl,0.111%
17,COc1ccc(OC)c(Nc2ncnc3ccccc23)c1.Cl,-18.6%
18,CC[C@H](C)Cc1cn([C@@H](CCCN=C(NC(=O)OC(C)(C)C)NC(=O)OC(C)(C)C)C(=O)NCCCCCCCCCCC(=O)N2CCN(C(=O)OC(C)(C)C)CC2)nn1,4.2%
19,CN(c1ccc(C(=O)NCc2ccc3c(c2)OCO3)cc1)S(=O)(=O)c1ccccc1,-4.02%
20,Cc1nc2c3cc(Cl)ccc3n(CCN3CCCCC3)c2s1.Cl,-70%
21,CCN(CC)CCNC(=O)c1ccc(NC(=O)c2c(F)cccc2Cl)cc1,-12.4%

row,SMILES,"hERG current change (%, negative = inhibition) at 10uM"
1,O=C(NCc1ccccc1Cl)c1cc2c(s1)CS(=O)(=O)C2,-4.86%
2,O=C(N/N=C/c1ccncc1)NC12CC3CC(CC(C3)C1)C2,-26.6%
3,Cc1ccc(SCC(=O)Nc2ccc(N3CCN(C)CC3)c(F)c2)cc1,-64.4%
4,O=C(c1ccc(F)cc1)N1CCC(C(=O)N2CCN(S(=O)(=O)c3ccccc3Br)CC2)CC1,-32.6%
5,Cl.c1ccc(CN2CCN(c3nc(NCc4ccco4)c4ccccc4n3)CC2)cc1,-68.3%
6,CN1[C@@H]2CC[C@H]1CC(OC(=O)c1c[nH]c3ccccc13)C2.Cl (some centres unmarked),-48.1%
7,O=c1nc2ccccc2c2n1CC(CN1CCN(c3ccccc3F)CC1)N2 (centres unmarked),-50.3%
8,COc1ccc(/C=C(/NC(=O)c2ccccc2)C(=O)NCCN2CCOCC2)cc1OC,11.6%
9,Cc1cccc(COCC(Cc2ccccc2)N2CCN(C(=O)c3cccc(Cl)c3)CCC2=O)c1 (centres unmarked),-15.1%
10,CN(C(=O)c1ccc(NC(=O)Cc2ccc(NC(=O)C3CCN(C(=O)CCc4ccccc4)CC3)cc2)cc1)C1CC1,9.51%
11,O=c1c2ccccc2nc2c3ccccc3c(NCCN3CCOCC3)nn12,-72.2%
12,CC(Sc1nc2ccccc2c(=O)n1CC1CCCO1)C(=O)N(C)c1ccccc1 (centres unmarked),-41.6%
13,COCCCn1cnc2c(c1=O)c1nc3ccccc3nc1n2-c1ccccc1,-56.6%
14,COc1ccc(Cl)cc1NC(=O)C1(c2cccs2)CCOCC1,-17.8%
15,O=S(=O)(c1ccc(Cl)cc1)N1CCCN(c2ccc(C(F)(F)F)cn2)CC1,-23.3%
16,CCCOc1ccc(C2/C(=C(/O)c3ccccc3)C(=O)C(=O)N2CCCN(C)C)cc1OC (centres unmarked),5.35%
17,COc1ccc(CCn2nnnc2C(c2ccc(Cl)cc2)N2CCN(C)CC2)cc1OC.Cl (centres unmarked),-11.6%
18,O=C(NCCc1ccccc1)C1CCC(Cn2c(=O)c3ccccc3n(Cc3cccnc3)c2=O)CC1 (centres unmarked),-37.3%
19,CC1(C)C(N(O)C(=O)Nc2ccc(Cl)cc2)N(c2ccc(Cl)cc2)C(=O)N1CC(=O)NN (centres unmarked),-14.6%
20,c1ccc(-c2nc(N3CCOCC3)c3ccccc3n2)nc1,-15.9%
21,O=C(Nc1ccccc1)OCCOc1cccc(Br)c1,1.49%

row,SMILES,"hERG current change (%, negative = inhibition) at 10uM"
1,COc1ccc2[nH]cc(CCNC(=O)c3ccco3)c2c1,12.3%
2,CCc1nccn1CCC(=O)NC1CC(C)(C)Cc2c1cnn2-c1ccc(OC)cc1 (centres unmarked),-16.2%
3,Cc1ccc(C2CC(c3cccs3)=NN2C(=O)CSc2nc(=O)n3ccc(C)cc3n2)cc1 (centres unmarked),-46.3%
4,COc1cccc(C(=O)Nc2cccc(NC(=O)c3ccccc3Cl)c2)c1,-52%
5,Cl.O=S(=O)(c1ccccc1)N(CC(O)CN1CCCCC1)c1ccccc1 (centres unmarked),-53.2%
6,C#CCOCCOCCOCCNc1nc(N2CCN(C(=O)Cn3cc(CCO)nn3)CC2)nc(N2CCN(C(=O)[C@H]([C@@H](C)O)n3cc(CCCC[NH3+])nn3)CC2)n1.[Cl-],12.3%
7,CN1CCN(c2ccc(NC(=O)c3ccc(C#N)cc3F)cc2Cl)CC1,-53.7%
8,c1ccc(Oc2ccc(-c3ccnc4ncnn34)cc2)cc1,10.7%
9,CCOC(=O)C1(C)C=C(Nc2ccccc2)C(=O)N1c1ccccc1 (centres unmarked),25.7%
10,O=C(NC(=S)N1CCN(c2ccc([N+](=O)[O-])cc2)CC1)c1ccc(F)cc1,-58.5%
11,O=C(Nc1ccc2c(c1)OCCO2)C1CCN(C(=O)c2ccc(Br)cc2)CC1,-52.7%
12,Cc1onc(-c2ccccc2)c1C(=O)NC(C)C1CCCO1 (centres unmarked),10.5%
13,O=C(NC(=S)Nc1ccc2oc(=O)ccc2c1)c1cccc(Cl)c1,4.11%
14,O=C(CNC(=O)c1ccccc1)OCC(=O)N1N=C(c2ccc(Cl)cc2)CC1c1ccco1 (centres unmarked),-72.5%
15,CCOc1ccccc1Oc1c(C)oc2cc(OC(=O)N3CCOCC3)ccc2c1=O,4.41%
16,CC(C)c1ccc2nc(NC(=O)C3CC3)sc2c1,-55%
17,Fc1ccc(N2CCN(Cc3cc4c(cc3Br)OCO4)CC2)cc1,7.74%
18,Cc1nc2scc(C)n2c(=O)c1S(=O)(=O)NCC1CCN(Cc2ccc(Cl)cc2)CC1,-50.1%
19,O=S(=O)(c1cccc(-c2nnc(SCc3ccc(Cl)cc3)o2)c1)N1CCCCC1,10.7%
20,Cc1cc(C)c(OCCN2CC(C)OC(C)C2)c(Br)c1.O=C(O)C(=O)O (centres unmarked),-17.5%
21,CC(=O)C1=C(C)NC(SCC(N)=O)=C(C#N)C1C (centres unmarked),8.65%

row,SMILES,"hERG current change (%, negative = inhibition) at 10uM"
1,CCOc1ccc(C(=O)CCC(=O)Nc2cc(C)ccn2)cc1,11.8%
2,O=C(O)CSc1nc2ccc(C(=O)c3ccccc3)cc2[nH]1,17.2%
3,CCOc1ccc(-c2nc(CN3CCCC(C(=O)N4CCOCC4)C3)c(C)o2)cc1 (centres unmarked),-26.5%
4,CCN(CC)C(=O)C1CCCN(c2ccc([N+](=O)[O-])cc2/C=N/NC(=O)c2cccc([N+](=O)[O-])c2)C1 (centres unmarked),-55.3%
5,CCC(=O)NCc1ccc2[nH]c(C)cc2c1,37%
6,Br.COc1cccc(C(=O)CN2C3=NCCCN3c3ccccc32)c1,-68.1%
7,Cc1cc(Cl)cc(Br)c1OCCNCC(C)O (centres unmarked),-18.7%
8,CC(=O)Nc1ccc(S(=O)(=O)N(C)CC(=O)OCC(=O)N2CCCCC2)cc1,-1.43%
9,Cn1cc(C(c2ccccc2OCC(=O)O)c2cn(C)c3ccccc23)c2ccccc21,3.58%
10,OC(CNCCc1ccc(C(F)(F)F)cc1)COc1ccc2ccccc2c1 (centres unmarked),-46.5%
11,CC1CCC(C(C)C)C(OC(=O)Cn2c(COc3ccccc3)[n+](C)c3ccccc32)C1.[Cl-] (centres unmarked),-80.4%
12,Fc1ccccc1-c1nc2c(s1)CCc1onc(-c3ccc(Br)cc3)c1-2,11.4%
13,Cc1ccsc1C(=O)C1CCCN(Cc2cccc(-n3cccn3)c2)C1 (centres unmarked),-65.4%
14,COc1cccc(NC(=S)N(Cc2ccc(Cl)cc2)Cc2ccc(C(=O)O)cc2)c1,25.6%
15,COc1ccc(-c2nc3nc(C)cc(=O)n3[nH]2)cc1,17.9%
16,Cc1cc(C)cc(N(C(=O)c2ccco2)C(C(=O)NC2CCCC2)c2ccncc2)c1 (centres unmarked),9.94%
17,COc1ccc(NC(=O)c2cc(-c3ccc(C)cc3)on2)cc1OC,19.4%
18,CCNc1ccc(C2(O)C(=O)c3ccccc3C2=O)cc1,12.6%
19,CCC(CO)NCc1ccc2c(c1)n(C)c(=O)n2C.Cl (centres unmarked),17.4%
20,Cc1ccc(NC(=O)NCCCl)cc1S(=O)(=O)N1CCOCC1,1.99%
